hcGAS lum: Primary biochemical luminescence assay for human cyclic GMP-AMP synthase inhibitors; recombinant h-cGAS, ATP depletion, Kinase-Glo luminescence; inhibition, % at 12.5 µM; Q8N884; hit rate 0.081% among 290,000
NPYLR7 ag: agonists of mosquito NPYLR7 receptor, primary screen, cell-based, Aedes aegypti, calcium fluorescence, mosquito biting behavior. Aedes aegypti neuropeptide Y-like receptor 7 (NPYLR7). HEK293T NPYLR7/Galpha15, GCaMP6s calcium fluorescence. activation, % at 10 µM. hit rate 0.15% among 270,000. AID 1259423, 2018; in the data active means activation above about 40%
mcGAS inh: cyclic GMP-AMP synthase inhibitors, mouse, primary biochemical chemiluminescence | Q8C6L5 | recombinant cGAS, Kinase-Glo ATP depletion luminescence | inhibition, % at 12.5 µM | hit rate 0.15% among 160,000 | AID 1259399, 2018
Target sequence (Q8C6L5 whole entry, looked up): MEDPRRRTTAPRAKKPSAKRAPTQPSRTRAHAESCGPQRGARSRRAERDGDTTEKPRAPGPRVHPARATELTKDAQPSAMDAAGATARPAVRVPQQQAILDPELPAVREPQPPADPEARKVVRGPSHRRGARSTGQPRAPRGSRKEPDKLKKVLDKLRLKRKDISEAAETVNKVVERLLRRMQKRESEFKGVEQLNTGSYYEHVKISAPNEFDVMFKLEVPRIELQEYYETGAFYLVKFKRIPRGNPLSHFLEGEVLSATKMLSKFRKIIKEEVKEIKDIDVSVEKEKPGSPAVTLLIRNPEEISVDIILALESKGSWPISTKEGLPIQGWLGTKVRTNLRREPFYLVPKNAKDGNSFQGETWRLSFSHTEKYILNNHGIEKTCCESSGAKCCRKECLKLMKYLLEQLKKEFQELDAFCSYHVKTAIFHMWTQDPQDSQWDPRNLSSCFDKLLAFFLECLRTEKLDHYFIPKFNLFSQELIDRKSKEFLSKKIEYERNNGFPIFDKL
Large screens that a line does not name were inactive; ! = not active in a repeat. Only some compounds are listed: those with a hit (about 0.24% of all), similar ones and a draw of the others. Unless noted, no stated cut-off is given here; in the data, active means inhibition above about 40%; inactive means the rest.

CC[n+]1c(C)cc(Cl)c2ccccc21	none
COc1ccc(-c2cc(C(=O)N3CCC(n4c(=O)[nH]c5ccccc54)CC3)c(C)n2-c2ccc(F)cc2F)cc1	none
Cc1ccc(C2=NC(=Cc3ccc(N4CCOCC4)s3)C(=O)O2)cc1[N+](=O)[O-]	none (no result: mcGAS inh)
Cc1ccsc1CN(Cc1ccccn1)Cc1cccc2c1OCO2	none (no result: mcGAS inh)
COCCN(Cc1c(-c2ccccc2)noc1N1CCCCC1)C(=O)Nc1cccc(Cl)c1	none
Cc1ccc(Cc2nc(N3CCCN(C(=O)c4ccc(Cl)cc4Cl)CC3)c3c(C)nn(-c4ccc(F)cc4)c3n2)cc1	none
COc1ccccc1-c1cc(C(=O)NCC(C)C)n2nc(C(C)(C)C)cc2n1	none
Nc1ccc(-c2cc3c(cn2)ncn3-c2cccc(C(F)(F)F)c2)cn1	none
O=C(CCC1CCCC1)Nc1c2c(nn1-c1ccc([N+](=O)[O-])cc1)CS(=O)(=O)C2	none (no result: mcGAS inh)
CCCN=Cc1c(-c2ccccc2)[nH]n(-c2nc3ccccc3s2)c1=O	hcGAS lum 54
CC(=O)Oc1c(-c2ccc(NC(=O)C3CC3)cc2)c(-c2cccc(N(C)C)c2)nn1-c1cccc(C)c1	none
O=c1oc2cc(O)ccc2cc1-c1nc2ccccc2s1	NPYLR7 ag 140
COc1ccc(NC[C@@H]2C=C(C)[C@H](Cc3nnc(C)o3)C[C@H]2C(C)C)cn1	NPYLR7 ag 54.5
Cc1cc(C)cc(N2C(=O)CSC2c2ccc(NC(=O)CCl)cc2)c1 (centres undefined)	none
Cc1ccnc(SCc2cc(=O)c(OC(=O)COc3ccc(F)cc3)co2)n1	none
COc1cc(/C=C/c2nc3ccccc3o2)cc(Cl)c1O	NPYLR7 ag 334
O=C(CSc1nnc(CNC(=O)c2cccs2)n1-c1cccc(C(F)(F)F)c1)Nc1nccs1	none
CCCCN1CCC(CCC(=O)c2cc(Cl)c(N)cc2OC)CC1	none (no result: mcGAS inh)
CCCCCCCCN(Cc1nccn1C)C(=O)c1ccc2ccccc2n1	none (no result: NPYLR7 ag)
O=c1oc2ccc3ccccc3c2cc1-c1nnc(-c2ccccc2)o1	hcGAS lum 46.4
CCOCCCN1C(=O)C(=Cc2ccccc2O)NC1=S	NPYLR7 ag 120 (no result: mcGAS inh)
COc1ccc(/C=C2\Oc3c4c(cc(C)c3C2=O)OCN(Cc2ccncc2)C4)cc1	none
O=C(COc1ccccc1)N1CCCC(CNS(=O)(=O)c2cccs2)C1 (centres undefined)	NPYLR7 ag 56.7!
COc1ccc(-c2cnnc(NCCCN3CCOCC3)n2)c(OC)c1	none
O=C(O)CN1C(=O)/C(=C\c2ccc(O)c(O)c2)SC1=S	none
O=C1/C(=C/c2csnn2)CCOc2cc(Br)ccc21	mcGAS inh 53
CCCCN1CCC(COC(=O)c2cc(Cl)c(N)c3c2OCCO3)CC1	mcGAS inh 91
CCCCCN=C(N)NN=Cc1c[nH]c2ccc(OC)cc12	NPYLR7 ag 46.5 (no result: mcGAS inh)
COc1ccc(Cn2cnc3cnc(-c4cc(OC)c(OC)c(OC)c4)cc32)cc1OC	none
CN1CCC2(CC1)N=C(c1ccccc1)C(=S)N2C(=O)c1ccccc1	none
C=CCN1C(=O)/C(=C\c2ccc(O)cc2)SC1=S	NPYLR7 ag 55
Cc1cc(N)c2ccccc2[n+]1CCCCCCCCCC[n+]1c(C)cc(N)c2ccccc21	hcGAS lum 91!
COc1ccc(/C=C2\SC(=S)N(c3ccc(C(=O)O)cc3)C2=O)cc1OC	none
CCC(=O)N(C)c1nnc(C23CC4CC(CC(C4)C2)C3)s1	none
O=C1/C(=C/c2ccc(-c3cccc(Cl)c3)o2)NC(=S)N1c1ccccc1	none
CC(=O)N1CCN(c2cc(Cl)nc(SCC(=O)N3CC(C)OC(C)C3)n2)CC1C (centres undefined)	none
COc1cn(CC(=O)Nc2ccc(C(F)(F)F)cc2)c(CSc2nc(C)cs2)cc1=O	none
CCOC(=O)c1nn(-c2ccccc2)c(=O)cc1NC(=O)CCC1CCCCC1	none (no result: NPYLR7 ag)
Cc1noc(C)c1CN(C)C(=O)C1(NC(=O)OC(C)(C)C)CCC(C)CC1 (centres undefined)	none (no result: mcGAS inh)
CCC(c1nc2ccccc2c(=O)n1CC)N(CCOC)C(=O)Nc1ccc(Cl)cc1 (centres undefined)	none (no result: NPYLR7 ag)
CCCOc1cc(Nc2ccc(NC(=O)Nc3ccc(C)c(F)c3)cc2)nc(C)n1	none
Cc1ccc(CNC(=O)NC(c2ccc3c(c2)OCCCO3)C(C)C)cc1F (centres undefined)	NPYLR7 ag 46.9
CCC(=O)Nc1sc2c(c1-c1nc3ccccc3s1)CCN(C(C)C)C2	hcGAS lum 80, mcGAS inh 97
CCCCN=C(N)N=C(N)N	none (no result: mcGAS inh)
CN(CC1COc2ccccc2O1)C(=O)CCl (centres undefined)	mcGAS inh 54
CCOc1ncnc2c1CNCC2	none (no result: mcGAS inh)
O=C(CN1CCCC1c1ccccc1)NCc1ccccc1 (centres undefined)	none (no result: mcGAS inh)
CC1CCCCC1NS(=O)(=O)c1ccc(F)cc1F (centres undefined)	none (no result: mcGAS inh)
Oc1cc2c(cc1O)C1c3ccc(O)c(O)c3OCC1(O)C2 (centres undefined)	mcGAS inh 50
CCOC(=O)C(C)Sc1nc2c([nH]c3ccccc32)c(=O)n1-c1ccc(OC)cc1 (centres undefined)	none
COc1ccc(-c2nc3ccc(C)cn3c2NC(=O)C(C)C)cc1OC	none
N#CC1C(=N)Oc2cc(O)ccc2C1c1ccncc1 (centres undefined)	NPYLR7 ag 85
O=c1cc(C(F)(F)F)c2ccc(O)cc2o1	NPYLR7 ag 57
Cc1cc(C(=O)N2CCC(C)CC2)ccc1NCC(=O)NCC(F)(F)F	none
Nc1ccc(/C=C/c2nc3ccccc3o2)cc1	none
O=C(O)CN1C(=O)/C(=C\c2ccc(O)cc2)SC1=S	NPYLR7 ag 59 (no result: mcGAS inh)
CCN(CC)CCCC(C)NC(=O)c1cc(-c2ccc(OC)cc2)nc2cc(-c3ccccc3)nn12 (centres undefined)	hcGAS lum 91, mcGAS inh 90
c1cnc(-c2cc(NC3CCNCC3)nc3[nH]ccc23)nc1	hcGAS lum 46
CCOC(=O)N1CCC(OC)c2ccccc2N(C)C(=O)C1 (centres undefined)	none
COc1ccc([N+](=O)[O-])cc1NC(=O)C1CCCC1	none
CCOC(=O)c1c(SC(CC)C(=O)O)nc(=O)[nH]c1C (centres undefined)	none
CC1=NN(c2cccc(C(=O)O)c2)C(=O)/C1=C\c1ccc(-c2cc([N+](=O)[O-])ccc2O)o1	none
CCN(CC)c1ccc(/C=C2/SC(=S)N(CC(=O)O)C2=O)cc1	NPYLR7 ag 42.1
CCN(CC)CCNC(=O)c1c(O)nc2sccn2c1=O	none
CCc1ccccc1NC(=O)Cn1nnc(C(=O)NCCc2ccc(OC)c(OC)c2)c1N	none
COc1cccc(CN2CCCC3(CCN(C(=O)c4n[nH]c5c4CCC5)C3)C2)c1 (centres undefined)	none (no result: mcGAS inh)
Cc1ccnc(SCc2cc(=O)c(OC(=O)Cc3ccc(F)cc3)co2)n1	mcGAS inh 40
CC(C)(C)c1cc(NC(=O)CN(Cc2ccccc2)C(=O)NC23CC4CC(CC(C4)C2)C3)n(-c2ccc(Cl)c(Cl)c2)n1	none (no result: NPYLR7 ag)
CSc1nc2c(c(=O)[nH]1)C(c1ccc3c(c1)OCO3)C1C(=O)CCCC1=N2 (centres undefined)	none (no result: mcGAS inh)
CC(=O)OC[C@H]1O[C@@H](Oc2cc(OC(C)=O)c3c(=O)cc(-c4ccc(OC(C)=O)cc4)oc3c2)[C@H](OC(C)=O)[C@@H](OC(C)=O)[C@@H]1OC(C)=O	none (no result: mcGAS inh)
